From PubChem BioAssay (EPA / NIEHS)
Inconclusive results are not listed. The source made the active and inactive calls. Rule for the calls: active = hit-call score of the fitted dose curve at least 0.9, where 1 is the maximum; inconclusive = response in the unintended direction; inactive = score below 0.9.

Columns and labels:
[1] = biological target: Estrogen receptor (Homo sapiens) + Estrogen receptor beta (Homo sapiens) (UniProt P03372+Q92731); assay: OT_ER_ERaERb_1440: Odyssey Thera (OT) 24-hour HEK293T Protein-Complementation Assay for Estrogen Receptor-alpha/-beta Homodimer (AID 2283356);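 note: heteromer of ER alpha and ER beta binding domains; hits raise reporter fluorescence and both agonists and antagonists give an increase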
Summary of the method: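 24 h exposure; HEK293T PCA cells with ERα/ERβ LBD fragments; signal rise in nuclear or whole-cell fluorescence over vehicle.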

[2] = biological target: Estrogen receptor beta (Homo sapiens) (UniProt Q92731); assay: OT_ER_ERbERb_0480: Odyssey Thera (OT) 8-hour HEK293T Protein-Complementation Assay for Estrogen Receptor-beta/-beta Homodimer (AID 2283357);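 note: active means signal gain over DMSO baseline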
Summary of the method: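 Readout: increase in mean fluorescence intensity (nucleus for agonists; nucleus plus cytoplasm for antagonists) relative to DMSO, from a reporter-fragment complementation of human ER-beta LBD homodimer in HEK293T cells dosed 8 hours.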

[3] = biological target: Nuclear receptor subfamily 1 group I member 2 (Homo sapiens) (UniProt O75469); assay: NVS_NR_hPXR: NovaScreen (NVS) Nuclear Receptor Binding Assay for human Pregnane X Receptor (PXR) (AID 2283365);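 note: a drop in FRET signal versus DMSO baseline means the compound binds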
Summary of the method: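 Read-out: TR-FRET, human PXR, 2 h post-dosing, cell-free. Loss of signal vs DMSO taken as binding activity; 25 uM primary, concentration series secondary.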

PGR (gene 5241) = PGR (gene 5241) (UniProt P06401); assay: NVS_NR_hPR: NovaScreen (NVS) Nuclear Receptor Binding Assay for human Progestron Receptor (PR) (AID 2283360);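 note: active means loss of bound radioligand signal versus DMSO baseline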
Summary of the method: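 Cell-free radioligand binding using receptor protein extracted from T47D cells, read by scintillation counting 18 hours after dosing. Loss of signal relative to DMSO baseline indicates displacement; primary screen single concentration 25 uM in duplicate, actives followed in concentration series.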

[4] = biological target: human Thyroid Receptor Alpha (TRa), THRA (gene 7067) (UniProt P10827); assay: NVS_NR_hTRa_Antagonist: NovaScreen (NVS) Nuclear Receptor Binding Assay for human Thyroid Receptor Alpha Antagonism (TRa) (AID 2283362);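 note: activity is loss of signal relative to DMSO baseline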
Summary of the method: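 In this biochemical format, receptor protein is dosed with chemical and read after 1 hour via AlphaLISA. Decreases from the DMSO baseline indicate antagonist activity; screening used 25 uM in duplicate before concentration-response confirmation.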

[5] = biological target: Glucocorticoid receptor (Homo sapiens) (UniProt P04150); assay: NVS_NR_hGR: NovaScreen (NVS) Nuclear Receptor Binding Assay for human Glucocorticoid Receptor (GR) (AID 2283363);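 for AC50: activity is loss of specific radioligand binding signal relative to DMSO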
Summary of the method: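 Cell-free radioligand binding with extracted receptor protein, read by filter-based scintillation counting 16 hours after dosing. Loss of specific signal versus DMSO baseline was scored. Primary screen ran in duplicate at 25 uM; actives were followed up in concentration series.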

[6] = biological target: human Peroxisome Proliferator-activated Receptor alpha (PPARa), PPARA (gene 5465) (UniProt Q07869); assay: NVS_NR_hPPARa: NovaScreen (NVS) Nuclear Receptor Binding Assay for human Peroxisome Proliferator-activated Receptor alpha (PPARa) (AID 2283359);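 note: activity means loss of TR-FRET signal versus DMSO baseline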
Summary of the method: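 Cell-free binding assay with extracted human protein, read by TR-FRET 1 h after chemical dosing. Loss of signal relative to DMSO baseline indicates binding. Primary screen used duplicate single concentration (25 uM); actives followed up in concentration series.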

[7] = biological target: Retinoic acid receptor alpha (Homo sapiens) (UniProt P10276); assay: NVS_NR_hRAR_Antagonist: NovaScreen (NVS) Nuclear Receptor Binding Assay for human Retinoic Acid Alpha Receptor Antagonism (RAR) (AID 2283358)
Summary of the method: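 Cell-free TR-FRET binding assay on extracted receptor protein, run in antagonist mode; signal read 2 hours after chemical dosing. Loss of signal was fitted relative to DMSO baseline. Screened at 25 uM in duplicate, actives followed up in concentration series.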

Sequence of human Peroxisome Proliferator-activated Receptor alpha (PPARa), PPARA (gene 5465) (Q07869 whole entry, looked up): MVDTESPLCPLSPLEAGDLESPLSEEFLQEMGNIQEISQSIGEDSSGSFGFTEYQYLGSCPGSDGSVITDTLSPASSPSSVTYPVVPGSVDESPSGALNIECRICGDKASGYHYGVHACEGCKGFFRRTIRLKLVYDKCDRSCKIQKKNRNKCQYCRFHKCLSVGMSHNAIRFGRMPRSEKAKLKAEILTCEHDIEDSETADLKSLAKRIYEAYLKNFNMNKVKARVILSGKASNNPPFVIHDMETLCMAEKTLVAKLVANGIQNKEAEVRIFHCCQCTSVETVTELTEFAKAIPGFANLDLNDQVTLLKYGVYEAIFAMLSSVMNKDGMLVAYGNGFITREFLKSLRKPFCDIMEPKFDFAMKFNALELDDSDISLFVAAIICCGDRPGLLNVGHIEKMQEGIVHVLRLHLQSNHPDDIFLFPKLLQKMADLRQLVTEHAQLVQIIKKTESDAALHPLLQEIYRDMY
Sequence of human Thyroid Receptor Alpha (TRa), THRA (gene 7067) (P10827 whole entry, looked up): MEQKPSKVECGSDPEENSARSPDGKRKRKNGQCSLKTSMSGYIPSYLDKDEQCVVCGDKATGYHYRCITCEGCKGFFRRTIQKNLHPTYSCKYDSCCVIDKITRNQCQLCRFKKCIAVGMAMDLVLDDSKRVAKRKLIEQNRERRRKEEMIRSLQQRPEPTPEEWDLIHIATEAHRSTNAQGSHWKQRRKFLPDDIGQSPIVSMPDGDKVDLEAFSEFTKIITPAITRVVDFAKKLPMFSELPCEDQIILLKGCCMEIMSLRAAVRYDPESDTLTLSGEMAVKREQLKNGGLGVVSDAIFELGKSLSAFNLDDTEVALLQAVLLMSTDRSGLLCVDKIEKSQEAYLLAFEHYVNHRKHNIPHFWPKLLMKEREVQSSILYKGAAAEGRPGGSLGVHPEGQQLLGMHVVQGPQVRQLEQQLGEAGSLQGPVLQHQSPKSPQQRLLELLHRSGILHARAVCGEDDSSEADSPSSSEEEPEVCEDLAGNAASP
Sequence of Glucocorticoid receptor (Homo sapiens) (P04150 whole entry, looked up): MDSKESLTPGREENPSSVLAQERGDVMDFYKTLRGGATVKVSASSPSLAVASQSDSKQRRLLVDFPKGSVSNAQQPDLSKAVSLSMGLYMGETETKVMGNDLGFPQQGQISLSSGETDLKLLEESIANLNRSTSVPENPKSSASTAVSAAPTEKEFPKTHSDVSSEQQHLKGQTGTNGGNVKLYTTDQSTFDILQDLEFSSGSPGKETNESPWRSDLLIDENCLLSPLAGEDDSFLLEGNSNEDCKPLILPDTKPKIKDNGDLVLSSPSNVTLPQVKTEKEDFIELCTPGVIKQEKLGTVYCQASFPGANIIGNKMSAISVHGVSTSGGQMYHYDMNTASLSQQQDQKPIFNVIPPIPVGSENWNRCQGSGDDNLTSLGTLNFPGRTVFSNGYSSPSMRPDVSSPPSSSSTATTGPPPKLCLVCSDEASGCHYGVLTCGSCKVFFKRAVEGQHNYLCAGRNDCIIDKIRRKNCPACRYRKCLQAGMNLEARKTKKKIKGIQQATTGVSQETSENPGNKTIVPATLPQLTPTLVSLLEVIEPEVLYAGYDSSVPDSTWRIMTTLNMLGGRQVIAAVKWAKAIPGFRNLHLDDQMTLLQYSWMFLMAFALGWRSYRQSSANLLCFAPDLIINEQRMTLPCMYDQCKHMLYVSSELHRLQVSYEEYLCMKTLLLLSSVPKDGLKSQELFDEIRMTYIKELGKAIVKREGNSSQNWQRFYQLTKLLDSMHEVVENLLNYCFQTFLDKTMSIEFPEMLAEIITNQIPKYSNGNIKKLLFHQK
Sequence of PGR (gene 5241) (P06401 whole entry, looked up): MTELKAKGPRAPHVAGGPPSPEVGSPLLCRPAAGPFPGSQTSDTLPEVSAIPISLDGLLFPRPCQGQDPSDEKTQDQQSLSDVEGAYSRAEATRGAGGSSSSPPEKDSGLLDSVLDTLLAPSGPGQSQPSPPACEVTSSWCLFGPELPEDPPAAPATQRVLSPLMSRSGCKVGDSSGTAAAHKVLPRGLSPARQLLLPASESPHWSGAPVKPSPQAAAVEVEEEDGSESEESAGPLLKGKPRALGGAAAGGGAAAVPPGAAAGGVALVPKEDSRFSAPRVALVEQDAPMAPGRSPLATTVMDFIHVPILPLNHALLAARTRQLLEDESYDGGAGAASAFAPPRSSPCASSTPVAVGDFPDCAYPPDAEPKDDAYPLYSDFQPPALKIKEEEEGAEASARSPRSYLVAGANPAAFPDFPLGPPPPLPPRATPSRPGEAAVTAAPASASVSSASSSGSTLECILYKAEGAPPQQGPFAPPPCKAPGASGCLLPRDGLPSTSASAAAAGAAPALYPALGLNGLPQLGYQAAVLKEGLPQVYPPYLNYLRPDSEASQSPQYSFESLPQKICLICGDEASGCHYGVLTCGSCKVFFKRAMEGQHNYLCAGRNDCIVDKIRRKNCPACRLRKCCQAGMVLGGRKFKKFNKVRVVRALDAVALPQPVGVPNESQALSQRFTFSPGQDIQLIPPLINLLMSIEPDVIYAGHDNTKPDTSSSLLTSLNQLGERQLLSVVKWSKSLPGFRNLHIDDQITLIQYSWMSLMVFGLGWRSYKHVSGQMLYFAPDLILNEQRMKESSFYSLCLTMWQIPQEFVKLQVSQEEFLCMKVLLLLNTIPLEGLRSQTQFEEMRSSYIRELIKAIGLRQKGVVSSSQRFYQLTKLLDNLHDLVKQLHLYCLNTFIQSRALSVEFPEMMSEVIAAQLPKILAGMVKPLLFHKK
Sequence of Estrogen receptor (Homo sapiens) + Estrogen receptor beta (Homo sapiens) (P03372 whole entry, looked up, the tested form may be a part): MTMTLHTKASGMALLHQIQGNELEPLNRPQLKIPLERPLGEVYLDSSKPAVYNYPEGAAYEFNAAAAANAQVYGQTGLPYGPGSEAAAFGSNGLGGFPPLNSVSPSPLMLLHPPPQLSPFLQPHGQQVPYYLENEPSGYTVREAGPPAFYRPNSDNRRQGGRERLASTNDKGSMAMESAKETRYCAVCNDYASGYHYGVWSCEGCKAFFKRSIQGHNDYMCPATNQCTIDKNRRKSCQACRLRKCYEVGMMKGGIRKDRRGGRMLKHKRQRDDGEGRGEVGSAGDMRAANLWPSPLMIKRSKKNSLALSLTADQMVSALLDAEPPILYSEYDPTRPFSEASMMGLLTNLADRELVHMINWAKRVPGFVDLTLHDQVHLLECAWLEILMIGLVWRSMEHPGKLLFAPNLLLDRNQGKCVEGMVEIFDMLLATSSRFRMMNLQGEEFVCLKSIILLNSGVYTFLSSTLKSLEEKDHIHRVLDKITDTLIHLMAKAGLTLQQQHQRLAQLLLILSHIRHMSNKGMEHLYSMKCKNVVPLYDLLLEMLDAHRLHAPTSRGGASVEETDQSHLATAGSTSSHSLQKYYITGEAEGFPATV
Sequence of Estrogen receptor (Homo sapiens) + Estrogen receptor beta (Homo sapiens) (Q92731 whole entry, looked up, the tested form may be a part): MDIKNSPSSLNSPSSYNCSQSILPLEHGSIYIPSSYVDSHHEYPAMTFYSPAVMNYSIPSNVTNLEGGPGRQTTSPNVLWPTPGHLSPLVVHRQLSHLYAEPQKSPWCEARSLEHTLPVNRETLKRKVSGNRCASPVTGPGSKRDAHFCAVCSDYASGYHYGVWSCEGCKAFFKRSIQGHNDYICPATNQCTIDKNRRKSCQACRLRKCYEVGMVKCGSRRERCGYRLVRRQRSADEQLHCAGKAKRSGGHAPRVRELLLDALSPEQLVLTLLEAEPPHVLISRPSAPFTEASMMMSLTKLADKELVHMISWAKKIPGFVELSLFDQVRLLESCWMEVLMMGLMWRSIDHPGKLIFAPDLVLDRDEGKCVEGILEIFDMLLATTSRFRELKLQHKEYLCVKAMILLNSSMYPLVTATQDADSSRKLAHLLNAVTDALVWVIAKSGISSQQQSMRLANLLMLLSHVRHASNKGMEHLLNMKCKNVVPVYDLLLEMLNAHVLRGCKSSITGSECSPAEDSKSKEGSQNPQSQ
Sequence of Nuclear receptor subfamily 1 group I member 2 (Homo sapiens) (O75469 whole entry, looked up): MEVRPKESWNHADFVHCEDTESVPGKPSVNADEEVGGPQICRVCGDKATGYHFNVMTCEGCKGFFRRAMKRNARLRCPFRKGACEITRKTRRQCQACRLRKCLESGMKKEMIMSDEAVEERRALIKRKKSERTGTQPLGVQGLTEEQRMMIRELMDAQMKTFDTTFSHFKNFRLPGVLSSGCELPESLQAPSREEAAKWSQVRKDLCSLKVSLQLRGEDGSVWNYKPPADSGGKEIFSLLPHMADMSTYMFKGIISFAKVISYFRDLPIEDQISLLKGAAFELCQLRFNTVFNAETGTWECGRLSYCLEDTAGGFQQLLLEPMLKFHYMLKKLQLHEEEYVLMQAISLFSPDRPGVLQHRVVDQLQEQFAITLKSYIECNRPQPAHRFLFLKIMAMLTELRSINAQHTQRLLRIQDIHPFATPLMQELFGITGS
Sequence of Estrogen receptor beta (Homo sapiens) (Q92731 whole entry, looked up, the tested form may be a part): as the sequence (Q92731 whole entry, looked up, the tested form may be a part) above
Sequence of Retinoic acid receptor alpha (Homo sapiens) (P10276 whole entry, looked up): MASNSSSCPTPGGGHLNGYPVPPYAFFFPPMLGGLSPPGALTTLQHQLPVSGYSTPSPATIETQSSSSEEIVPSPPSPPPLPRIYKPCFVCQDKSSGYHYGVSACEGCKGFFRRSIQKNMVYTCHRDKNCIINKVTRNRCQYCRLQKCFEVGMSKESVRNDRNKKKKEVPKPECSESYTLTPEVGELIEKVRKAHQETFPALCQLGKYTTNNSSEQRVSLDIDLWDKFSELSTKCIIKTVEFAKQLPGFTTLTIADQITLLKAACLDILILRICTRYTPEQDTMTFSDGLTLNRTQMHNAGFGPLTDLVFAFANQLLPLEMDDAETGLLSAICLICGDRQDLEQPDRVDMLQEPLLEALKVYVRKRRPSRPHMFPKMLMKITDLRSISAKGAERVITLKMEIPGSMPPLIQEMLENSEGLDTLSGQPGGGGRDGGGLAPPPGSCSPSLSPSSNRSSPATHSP

Question: With CNC(=O)[C@H]1O[C@@H](n2cnc3c(NCc4cc(Cl)ccc4OCc4cc(C)no4)ncnc32)[C@H](O)[C@@H]1N as the compound, how does the outcome [1] read?
Answer: inactive

Question: What about the outcome [2] of the same compound?
Answer: inactive

Question: What about the outcome [3] of the same compound?
Answer: inactive

Question: What does the source list for COC(=O)c1ccc(O)cc1?
Answer: AC50 [1]: 74.6 µM (active); AC50 [2]: 63.3 µM (active); outcome (PGR (gene 5241)): inactive

Question: Which outcome [1] does the source give for Cc1nc(-c2ccc3c(c2)CCN(CCC2CCC(NC(=O)/C=C/c4ccc(F)cc4)CC2)CC3)no1 (stereo not given) here?
Answer: inactive

Question: What about the outcome [2] of the same compound?
Answer: inactive

Question: What about the outcome [4] of the same compound?
Answer: inactive

Question: What about the outcome [3] of the same compound?
Answer: inactive

Question: For COc1cc(S(=O)(=O)O)c(C)cc1N=Nc1c(O)ccc2cc(S(=O)(=O)O)ccc12, which AC50 (PGR (gene 5241)) is on record?
Answer: 14.2 µM (active)

Question: And the outcome [5]?
Answer: inactive

Question: For COc1cc(-c2nc(NC(=O)c3cc4cc(C)cc(C)c4n3CC(=O)O)sc2CCC2CCCCC2)c(OC)cc1Cl, which outcome [1] is on record?
Answer: inactive

Question: And the outcome [2]?
Answer: inactive

Question: And the outcome [5]?
Answer: inactive

Question: With CNCc1cc(F)ccc1Oc1ccc(Cl)c(Cl)c1 as the compound, how does the outcome [1] read?
Answer: inactive

Question: What about the outcome [2] of the same compound?
Answer: inactive

Question: And the outcome (PGR (gene 5241))?
Answer: inactive

Question: With COc1ccc(S(=O)(=O)N2C(=O)[C@@](c3ccccc3OC)(N3C[C@H](O)C[C@H]3C(=O)N(C)C)c3cc(Cl)ccc32)c(OC)c1 as the compound, how does the AC50 [5] read?
Answer: 5.95 µM (active)

Question: C=CCOC(=O)c1ccccc1C(=O)OCC=C was tested. Which outcome [6] did it give?
Answer: inactive

Question: With Cc1c(C(=O)O)c(O)cc2c1C(=O)c1c(O)c([C@@H]3O[C@H](CO)[C@@H](O)[C@H](O)[C@H]3O)c(O)c(O)c1C2=O as the compound, how does the outcome [1] read?
Answer: inactive

Question: And the outcome [2]?
Answer: inactive

Question: What about the AC50 [4] of the same compound?
Answer: 17.3 µM (active)

Question: Which outcome [7] does the source give for FC(F)(F)C(F)(F)C(F)(F)C(F)(F)C(F)(F)C(F)(F)CCI here?
Answer: inactive

Question: What about the outcome [3] of the same compound?
Answer: inactive

Question: With Nc1ccccc1N as the compound, how does the outcome [1] read?
Answer: inactive

Question: What about the outcome (PGR (gene 5241)) of the same compound?
Answer: inactive

Question: Which results are given for c1cc(-c2ccncc2)ccn1?
Answer: outcome [1]: inactive; outcome [2]: inactive; outcome (PGR (gene 5241)): inactive

Question: How did the outcome [6] turn out when Cc1cc(NC(=O)C(=O)O)cc(C)c1Oc1ccc(O)c2c1CCC2 was run?
Answer: inactive

Question: And the AC50 (PGR (gene 5241))?
Answer: 7.64 µM (active)

Question: And the outcome [4]?
Answer: inactive

Question: How did the outcome [1] turn out when Oc1ccc2ccccc2c1N=Nc1ccccc1 was run?
Answer: inactive

Question: And the outcome [6]?
Answer: inactive

Question: And the outcome [4]?
Answer: inactive

Question: CC(=O)OC/C=C(\C)CCC=C(C)C was tested. Which outcome [3] did it give?
Answer: inactive

Question: How did the outcome [4] turn out when Nc1ccc2c(c1)C(=O)c1ccccc1C2=O was run?
Answer: inactive

Question: And the outcome [5]?
Answer: inactive

Question: Which outcome [1] does the source give for CCCCCCC(=O)OCC here?
Answer: inactive

Question: What about the outcome [2] of the same compound?
Answer: inactive

Question: And the outcome (PGR (gene 5241))?
Answer: inactive

Question: For CN1CCN(Cc2cc(-c3ccc4[nH]c(=O)oc4c3)co2)[C@@H](c2ccc(F)cc2)C1, which AC50 [5] is on record?
Answer: 13.2 µM (active)

Question: Which outcome [7] does the source give for Cc1ccc2ncccc2c1 here?
Answer: inactive

Question: What about the outcome [4] of the same compound?
Answer: inactive

Question: How did the AC50 (PGR (gene 5241)) turn out when CC1(C)CC(N=C=O)CC(C)(CN=C=O)C1 (stereo not given) was run?
Answer: 11.7 µM (active)

Question: What about the outcome [4] of the same compound?
Answer: inactive

Question: What does the source list for CCOc1ccc2c(c1)C(C)=CC(C)(C)N2?
Answer: outcome [6]: inactive; AC50 (PGR (gene 5241)): 9.2 µM (active); outcome [4]: inactive
